Among all 360,000 compounds or so, about 1,200 (0.33%) were called active.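 Rule for the calls: active = activation above the run's mean compound activation plus 3 SD (cut at about 16% in these data); inactive = the rest.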 The full list was thinned out, with actives kept by preference.

Sequence of Muscarinic acetylcholine receptor M1 (Homo sapiens) (P11229 whole entry, looked up): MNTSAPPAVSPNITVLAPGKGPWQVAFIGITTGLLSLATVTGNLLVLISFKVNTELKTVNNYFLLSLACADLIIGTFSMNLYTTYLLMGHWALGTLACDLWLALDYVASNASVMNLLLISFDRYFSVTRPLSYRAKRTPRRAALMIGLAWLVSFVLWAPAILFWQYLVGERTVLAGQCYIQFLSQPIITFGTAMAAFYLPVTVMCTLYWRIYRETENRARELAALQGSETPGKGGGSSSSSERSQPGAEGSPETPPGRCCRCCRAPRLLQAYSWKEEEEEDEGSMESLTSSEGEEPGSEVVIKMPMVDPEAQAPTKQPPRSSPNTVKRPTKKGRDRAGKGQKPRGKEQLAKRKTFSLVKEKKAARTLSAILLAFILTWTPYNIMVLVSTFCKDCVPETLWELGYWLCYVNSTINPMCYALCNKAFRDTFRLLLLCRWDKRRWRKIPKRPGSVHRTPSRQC

The experiment concerns the target Muscarinic acetylcholine receptor M1 (Homo sapiens) (UniProt P11229). Kind of experiment: CHRM1 activation via calcium signal – Fluo-8 calcium fluorescence, CHO-K1 cells, HTS, primary screen (AID 588814).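 Note: peak over basal fluorescence ratio within a 140 s kinetic read after compound addition.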 The note with it: CHO-K1 hM1, Fluo-8 calcium fluorescence, agonist mode; at 3 µM; stronger effect = higher value; 0% DMSO, 100% acetylcholine EC100.
For the compound `Cc1c(C(=O)NCc2ccc(C#N)cc2)sc(=O)n1Cc1ccc(C(=O)N(C)C)cc1`, the activation was -5.38% (inactive).

On to `COc1cc(/C=C2/SC(=S)N(Cc3ccccc3)C2=O)cc(OC)c1O`, for which the activation was 24.3% (active).

For `NC(=O)c1ccc(NC(=O)COC(=O)c2c3c(nc4ccccc24)/C(=C\c2ccc4c(c2)OCO4)CCC3)cc1`, the activation is 38.3% (active).

`Cc1nc([N+](=O)[O-])c(NCCCO)n1Cc1ccccc1`: the activation is -5.22% (inactive).

Consider `CCOC(=O)C1(Cc2cccc(OC)c2)CCCN(S(=O)(=O)c2cccnc2)C1` (centres undefined), for which the activation was -1.49% (inactive).

Turning to `COc1ccc(CN2C(=O)C(CC(=O)NCCCCc3ccccc3)CC(C(=O)N3CCOCC3)=C2C)cc1` (centres undefined), the activation is 3.01% (inactive).

Turning to `Cc1ccc(/C=N/NC(=O)C(NC(=O)c2ccccc2)c2n[nH]c(=O)c3ccccc23)cc1` (centres undefined), the activation is -2.92% (inactive).

Consider `CCOC(=O)[C@H]1[C@H]2COc3cc(OC)ccc3[C@@H]2N2C(=O)N(c3ccc(Br)cc3)C(=O)[C@@]12C`, for which the activation is -5.08% (inactive).

For `CCCc1ccc(OCC(=O)NNC(=S)NC(=O)c2ccco2)cc1`, the activation is 4.47% (inactive).

With `Cc1onc(-c2ccccc2)c1C(=O)NNC(=S)NC(=O)c1ccc(F)cc1`, the activation is 70.4% (active).

For the compound `O[C@H]1C[C@H](c2ccc(Cl)cc2)N(Cc2cccs2)C[C@@H]1n1cc(C2CC2)nn1`, the activation is 1.89% (inactive).

For `Cc1ccc(S(=O)(=O)Oc2ccc(/C=N/NC(=O)c3c(Cl)cnn3C)cc2)cc1`, the activation is -4.49% (inactive).

With `Cc1ccc(S(=O)(=O)N2CCN(C(=O)CN3C(=O)NC(C)(c4ccc(Cl)cc4)C3=O)CC2)c(C)c1` (centres undefined), the activation was -3.67% (inactive).

For `CCc1nc2c(OCCOc3ccccc3)cccn2c1N(C=O)Cc1ccc(OC)cc1`, the activation was -6.89% (inactive).

As for `CC(=O)Oc1ccc(Cn2c(C)c(C(=O)NCc3ccc(C#N)cc3)sc2=O)cc1`, the activation was 33% (active).

With `O=C1C(=O)N(CC2COc3ccccc3O2)c2ccccc21` (centres undefined), the activation was 39.1% (active).

Consider `O=C(/C=C/c1ccc(F)cc1)NC(=S)NNC(=O)c1cccnc1`, for which the activation was 1.15% (inactive).

Turning to `CCOC(=O)c1nnn2c3ccccc3c(=O)n(C)c12`, the activation was -1.59% (inactive).

On to `CN(C(=O)CN(CCO)CC(=O)N(C)C(C)(C)Cc1ccccc1)C(C)(C)Cc1ccccc1`, for which the activation is 27.2% (active).

With `O=C(Nc1cccc2c1CCCC2)C1CCN(C(=O)NC2CCCCC2)CC1`, the activation is -2.08% (inactive).

On to `O=C(OCC(=O)N1CCCCCC1)c1cccc(Cl)c1Cl`, for which the activation was -4.74% (inactive).

Take `CCN(CC)C(=O)C1=C(C)N(Cc2ccc(OC)cc2)C(=O)C(CC(=O)NCc2ccco2)C1` (centres undefined): the activation was -7.01% (inactive).

For `CC(NC(=O)Nc1ccccc1)c1ccccc1` (centres undefined), the activation was -4.05% (inactive).

Turning to `Fc1ccccc1COc1ccccc1CNCc1ccncc1`, the activation is -7.35% (inactive).

On to `O=C(c1ccc(CS(=O)(=O)c2ccccc2)o1)N1CCN(c2ccccc2)CC1`, for which the activation is -1.41% (inactive).

`NS(=O)(=O)c1ccc(NC(=O)COC(=O)c2ccco2)cc1`: the activation was -0.06% (inactive).

Consider `CN(C)CCNC(=O)c1ccc(Cl)c2cc3ccccc3nc12`, for which the activation is -6.82% (inactive).

`O=C(CCNS(=O)(=O)c1ccc(Br)s1)NCc1ccccc1Cl`: the activation is -1.35% (inactive).

Turning to `CCCC1C(c2ccccc2)C(C#N)(C#N)C2(C#N)CC1(N)NC2=O` (centres undefined), the activation is -0.06% (inactive).

For the compound `CC1(c2ccc(Cl)cc2)NC(=O)N(CC(=O)c2ccc3c(c2)OCO3)C1=O` (centres undefined), the activation was 20.6% (active).

`Cc1ccc(C(C)C)c(OCc2nnc(SCC(=O)Nc3nccs3)n2C)c1`: the activation is -4.42% (inactive).

On to `CCOc1ccc(CCNC(=O)COC(=O)c2c(OC)cccc2OC)cc1OCC`, for which the activation is 0.68% (inactive).

Take `COCCCNC(=O)c1cccc2c(-c3ccc(O)c(OC)c3)coc12`: the activation is 0.67% (inactive).

Regarding `CC(=O)NC(=S)NNC(=O)c1ccc(Br)cc1`, the activation is -8.87% (inactive).

`Cn1cccc1C(=O)NNC(=O)COc1ccc(Br)cc1`: the activation was -2.51% (inactive).

Regarding `CN(CC(=O)NCCc1ccc(S(N)(=O)=O)cc1)CC(=O)Nc1ccc(Cl)cc1`, the activation was -1.41% (inactive).

Consider `COc1ccc(OC)c(NC(=O)c2cc(-c3cc(F)ccc3OCC3CCCO3)n[nH]2)c1` (centres undefined), for which the activation was -6.22% (inactive).

Consider `CCc1ccc2oc(-c3ccc(N)cc3)nc2c1`, for which the activation is 6.55% (inactive).

As to `Cc1ccc(-c2nnc(C)c(N3CC(C)OC(C)C3)n2)cc1` (centres undefined), the activation was -3.38% (inactive).

In the case of `COCCCNC(=O)C1CC(=O)N(c2ccc(C)cc2)C1` (centres undefined), the activation was -2.9% (inactive).

Take `Cc1c2cnn(CC(=O)NCc3ccccn3)c(=O)c2c(C)n1Cc1ccc(Cl)cc1`: the activation is 26% (active).

`COc1ccc(CCC(=O)OCC(=O)Nc2ccc(C)c(S(=O)(=O)N(C)C)c2)cc1`: the activation was -1.39% (inactive).

In the case of `CC1CCN(C(=O)CSc2nnc(-c3ccco3)n2N)CC1`, the activation was -4.05% (inactive).

In the case of `COc1cc(OC)c(N2CC(C(=O)Nc3cc(Cl)ccc3N3CCOCC3)CC2=O)cc1Cl` (centres undefined), the activation is -5.02% (inactive).

For `CC(=NNC(=O)c1ccncc1)c1ccc(Cl)c(Cl)c1`, the activation was -2.06% (inactive).

Consider `CN(CC(=O)NCCN1CCOCC1)S(=O)(=O)c1ccc(F)cc1`, for which the activation was -1.7% (inactive).

Regarding `CC1(C(=O)NS(=O)(=O)c2cccc(F)c2)CCN1C(=O)Cc1ccc(Cl)cc1Cl` (centres undefined), the activation was -1.39% (inactive).

Consider `COc1ccc(C2/C(=C(/O)c3ccc4c(c3)CC(C)O4)C(=O)C(=O)N2Cc2ccncc2)cc1` (centres undefined), for which the activation is -3.47% (inactive).

Regarding `COCCNC(=O)C1CCCN(Cc2ccccc2Cl)CC1` (centres undefined), the activation is -7.52% (inactive).

`COC(=O)c1cc(NS(=O)(=O)c2ccc3c(c2)c(=O)n(C)c(=O)n3C)cc(C(=O)OC)c1`: the activation is -0.41% (inactive).

With `Cc1nn(-c2ccccc2)c(NC(=O)c2cccs2)c(-c2ccc(Cl)cc2)c1=O`, the activation was -7.73% (inactive).

Take `Cc1cc(N/C=C\C(=O)c2ccc(Cl)c(Cl)c2)no1`: the activation is -3.12% (inactive).

For the compound `O=C(CSc1nnc2c(n1)[nH]c1ccccc12)NC1CCCCC1`, the activation was -3.41% (inactive).

With `CCC(C(=O)Nc1ccc(C(C)C)cc1)c1ccccc1` (centres undefined), the activation was 29.4% (active).

Consider `CCc1nc2ccc(C(=O)Nc3cccc(OC)c3)cn2c1N(CCC(C)C)CCN(C)C`, for which the activation is 29.4% (active).

For `CC(C)N(C(=O)Cn1cc(SCC(=O)N2CCCC2)c2ccccc21)C(C)C`, the activation was -6.14% (inactive).

Consider `COc1cccc(CNCCc2c[nH]c3ccccc23)c1OCc1ccccc1F`, for which the activation is 16.5% (active).

For the compound `CCCCNC(=O)CCn1c(=O)c2ccccc2n(Cc2cc(C)ccc2C)c1=O`, the activation is -4.41% (inactive).

With `CC(=O)Nc1cc(-c2ccccc2F)cn2c(-c3cccc(C(F)(F)F)c3)cnc12`, the activation was -3.25% (inactive).

The values above are taken from PubChem BioAssay AID588814 (The Scripps Research Institute Molecular Screening Center, 2011).
